# Results as given in PubChem BioAssay (NCI).
# “And” between values parts separate entries of the source, which are not always exact repeats. Equal entries are not always repeated. This is part of a sample that, as a whole, favours compounds with a hit. Of some 83,000 tested, about 20% had one in any assay.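 96-well plates, one dose, 48 hours. Percent growth reported; active if below 10.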 The source made the active and inactive calls.
# Key:
# Assay in all cases: NCI-60 one-dose screen, 48 h (100 = growth as untreated, 0 = no growth, -100 = all killed)
# Settings in all cases: 10 µM unless noted
# [1] = tested on: HCT-15 colon
# [2] = tested on: HT29 colon
# [3] = tested on: SNB-75 CNS
# [4] = tested on: SNB-19 CNS
# [5] = tested on: U251 CNS
# [6] = tested on: PC-3 prostate
# [7] = tested on: SK-MEL-5 melanoma
# [8] = tested on: UACC-62 melanoma
# [9] = tested on: LOX IMVI melanoma
# [10] = tested on: SK-MEL-28 melanoma
Structure (SMILES),growth [1],growth [2],growth [3],growth [4],growth [5],growth [6],growth [7],growth [8],growth [9],growth [10]
COc1cc(C2CC(c3ccc(S(=O)(=O)NCCNc4nc(N(C)C)nc(N5CCOCC5)n4)cc3)=Nc3c(N)nc(N)nc3N2)cc(OC)c1OC (stereo not given),93.8% (inactive),99.8% (inactive),102% (inactive),96.2% (inactive),97.5% (inactive),96.3% (inactive),91.4% (inactive),93.7% (inactive),94.3% (inactive),100% (inactive)
Nc1nn2c(-c3cc4cc(Br)ccc4oc3=O)ccnc2c1N=Nc1ccc(Br)cc1,31.8% (inactive),28.8% (inactive),7.89% (active),-1.72% (active),6.85% (active),47.7% (inactive),22.7% (inactive),48.9% (inactive),18% (inactive),20.5% (inactive)
COc1ccc2[nH]c(=O)c(CSc3ccccc3Nc3nccc(-c4ccc5c(c4)OCO5)n3)cc2c1,74.3% (inactive),75.2% (inactive),71.8% (inactive),81.6% (inactive),88.6% (inactive),68.1% (inactive),58.9% (inactive),79.2% (inactive),89.6% (inactive),95.9% (inactive)
O=C(N/N=C/c1ccc(B(O)O)s1)c1[nH]c2ccc(Br)cc2c1-c1ccccc1,-92.4% (active),-63.3% (active),-72.7% (active),-97.3% (active),-79.8% (active),-9.11% (active),-95.3% (active),-99.5% (active),-99.3% (active),-93.3% (active)
Cc1ccc2nc(COc3ccc(C(=O)NNC(=O)Nc4ccc(Cl)c(C(F)(F)F)c4)cc3)[nH]c2c1,97.2% (inactive),75.9% (inactive),94.1% (inactive),24.9% (inactive),-1.34% (active),18.1% (inactive),35.3% (inactive),40.1% (inactive),69.1% (inactive),-35.4% (active)
N#CC1=C(c2cccs2)Nc2c(c(-c3ccccc3)nn2-c2ccccc2)C12C(=O)Nc1ccc(Cl)cc12 (stereo not given),10.5% (inactive),14.4% (inactive),36.9% (inactive),13.4% (inactive),16.2% (inactive),12.8% (inactive),25.1% (inactive),15.4% (inactive),25.8% (inactive),41.8% (inactive)
Cc1ccc(C(=O)Nc2ccc(-n3ccnc3)c(C(F)(F)F)c2)cc1C#Cc1cnc2cccnn12,20.7% (inactive),17.8% (inactive),-2.9% (active),36.4% (inactive),33.6% (inactive),-16.3% (active),-55% (active),-15.1% (active),3.66% (active),-10.8% (active)
CN(C)c1nc(NCCNS(=O)(=O)c2ccc(C3=Nc4c(N)nc(N)nc4NC(c4ccc(Cl)cc4)C3)cc2)nc(N2CCOCC2)n1 (stereo not given),61% (inactive),30% (inactive),57.9% (inactive),46.6% (inactive),49.5% (inactive),26.4% (inactive),20.1% (inactive),66.6% (inactive),-2.54% (active),66.4% (inactive)
O=c1[nH]c2ccccc2cc1CSc1ccccc1Nc1nccc(-c2ccc3c(c2)OCO3)n1,95.1% (inactive),94.4% (inactive),9.83% (active),63.1% (inactive),51.3% (inactive),79.2% (inactive),87.2% (inactive),68.5% (inactive),76.5% (inactive),83% (inactive)
O=C(Nc1ccc(-c2ccc3c(c2)NC(=O)/C3=C\c2ccc[nH]2)cc1)Nc1ccc(Cl)c(C(F)(F)F)c1,26.5% (inactive),17.4% (inactive),38.5% (inactive),72.9% (inactive),37.9% (inactive),39.5% (inactive),49.3% (inactive),31.7% (inactive),46.9% (inactive),47.7% (inactive)
CC1=C(C(=O)OCc2ccccc2)C(c2cccc3ccccc23)n2c(nc3ccccc32)N1 (stereo not given),21.7% (inactive),3.87% (active),-15.1% (active),40.9% (inactive),24.9% (inactive),22.8% (inactive),3.71% (active),17.3% (inactive),36.1% (inactive),50.5% (inactive)
COc1ccccc1NC(=O)c1ccc(NC(=O)CCl)s1,-50.8% (active),-66.1% (active),35.9% (inactive),42.1% (inactive),-51.2% (active),-46.7% (active),-23.3% (active),-83.2% (active),-93.4% (active),1.77% (active)
COc1ccc(-n2c(NC(=O)N3CCN(C)CC3)c(C#N)c3ccccc32)cc1,57.5% (inactive),84.2% (inactive),-4.12% (active),52.9% (inactive),41.9% (inactive),58.2% (inactive),37.4% (inactive),50.9% (inactive),9.35% (active),68.8% (inactive)
COc1c(B(O)O)cc(F)cc1-c1nc2ccc3[nH]ncc3c2c2c1COCC2,99.4% (inactive),74.2% (inactive),0.778% (active),32.7% (inactive),45.4% (inactive),83.1% (inactive),64.6% (inactive),68.2% (inactive),24.2% (inactive),61.9% (inactive)
CN(C)CCOc1ccc(C(=O)C2[C@H](c3ccc(Cl)cc3)[C@@H](c3ccccc3)NC23C(=O)Nc2ccc(Cl)cc23)cc1 (stereo not given in full),-91.5% (active),-93.7% (active),-90.7% (active),-96.2% (active),-82.9% (active),-89.9% (active),-98.2% (active),-78.3% (active),-96.3% (active),-93.4% (active)
C=CCSc1nnc(-c2ccc(-c3nc4ccc(Cl)cc4[nH]3)cc2)o1,28% (inactive),32.1% (inactive),45.9% (inactive),76.1% (inactive),47.3% (inactive),63.2% (inactive),35.9% (inactive),39.4% (inactive),39.4% (inactive),60% (inactive)
COc1ccc2c(c1)N=c1c-2cc2c(O)[nH]c(=S)n2c1=O,27.3% (inactive),12.3% (inactive),6.9% (active),59.8% (inactive),30.9% (inactive),37.7% (inactive),13.5% (inactive),34.4% (inactive),32.6% (inactive),72.6% (inactive)
NS(=O)(=O)c1cccc(Nc2nc(SCC(=O)c3ccc(F)cc3)nc3ccccc23)c1,8.07% (active),18.3% (inactive),28.3% (inactive),11.9% (inactive),-12% (active),16.6% (inactive),-29.1% (active),-49.8% (active),-44.6% (active),26.8% (inactive)
CC1(C)CC(=O)C2=C(C1)OC(N)=C(c1nc3ccccc3[nH]1)C2c1ccc(Cl)cc1 (stereo not given),39.8% (inactive) and 106% (inactive),86.8% (inactive) and 115% (inactive),65.4% (inactive) and 124% (inactive),50% (inactive) and 99.9% (inactive),45.1% (inactive) and 112% (inactive),35.6% (inactive) and 107% (inactive),-40.8% (active) and 104% (inactive),-22.9% (active) and 94.3% (inactive),42.9% (inactive) and 107% (inactive),30.1% (inactive) and 109% (inactive)
COc1cc2cc(C(=O)N3C[C@@H](CCl)c4c3cc(OC(=O)N(C)CCSSCCN3CCOCC3)c3ccccc43)[nH]c2c(OC)c1OC,-11.1% (active),-10% (active),-74.6% (active),-99.6% (active),-24.1% (active),-12.2% (active),-46.5% (active),-80.3% (active),-69.2% (active),-60.7% (active)
CNS(=O)(=O)N1CCc2c(Br)c3c(c(OC)c2C1CCc1ccccc1)OCO3 (stereo not given),2.11% (active),-25.4% (active),-38.4% (active),4.35% (active),-63.6% (active),4.03% (active),-100% (active),-78.7% (active),-95.1% (active),-77.9% (active)
CC(C)(C)c1cc(-c2cc(-c3ccccc3)[nH]c(=O)c2C#N)cc(C(C)(C)C)c1,56.6% (inactive),88.8% (inactive),-32% (active),25.7% (inactive),-22% (active),53.3% (inactive),74.5% (inactive),68.3% (inactive),49.2% (inactive),78.5% (inactive)
Cc1nn(-c2ccccc2)c2nc(C)n(C(=O)N/N=C/c3cccc([N+](=O)[O-])c3)c(=O)c12,63.5% (inactive),88.6% (inactive),75.4% (inactive),94.1% (inactive),93.1% (inactive),92.9% (inactive),90.7% (inactive),73.5% (inactive),82.7% (inactive),97.8% (inactive)
COc1ccc(C(=O)C[n+]2cccc3c4ccccc4ccc32)cc1,87.5% (inactive),20.4% (inactive),82.1% (inactive),31.4% (inactive),28.2% (inactive),27.5% (inactive),-31.4% (active),55.7% (inactive),46.1% (inactive),67% (inactive)
COc1cc(C2CC(c3cc(OC)c(OC)c(OC)c3)=Nc3c(N)nc(N)nc3N2)ccc1Oc1nc(Nc2ccc(F)cc2)nc(N(C)C)n1 (stereo not given),4.98% (active),7.02% (active),55.9% (inactive),70.7% (inactive),56.4% (inactive),33.8% (inactive),36% (inactive),83.6% (inactive),10.3% (inactive),74% (inactive)
